Only a selection was taken, and hits are over-represented in it overall.
RE007 growth inh – less growth of the S. pombe RE007 Vpr strain. Potency, µM (highest dose often 92.2 µM), for inactives: at the top dose activity change, negative = less growth, hits mostly inhibitors. actives 0.21% (n = 360,000). AID 651644. S. pombe RE007 Vpr strain, BacTiter-Glo ATP luminescence, 24 h; active = well fitted falling curve with a large enough effect; inconclusive = small, poorly fitted or top-dose-only effect; inactive = no such curve, though single readings can be large or run the other way; note: potency is the fitted concentration of half-maximal effect; % is set by controls: 0 for no effect and ±100 for the full control effect; nearly all actives have a fitted effect of over 50% in size
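Fission yeast strain RE007, carrying one chromosomally integrated HIV-1 vpr copy, was seeded at OD 0.01 in PMG+AL medium with 23 nL pinned compound. After 24 h at 30 °C and 99% humidity, viability was read by BacTiter-Glo luminescence.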
Shiga toxin inh – Shiga toxin inhibition; Vero cells, Shiga toxin protein synthesis inhibition reporter; inhibition, % at 38.7 µM; actives 9.2% (n = 290,000); in the data active = inhibition mostly above about 28%, no sharp cut-off; inactive = mostly below about 43%; note: 0% is about no effect
LmPK inhibitor – LmPK (Leishmania mexicana) enzyme inhibition; Q27686; purified LmPK, Kinase-Glo ATP luminescence, 1 h; Potency, µM (highest dose often 57.5 µM), for the others: at the highest dose activity change, negative = inhibition, most hits filed as inhibitors; actives 0.37% (n = 290,000); note: potency is the fitted concentration of half-maximal effect; % is set by controls: 0 for no effect and ±100 for the full control effect
Target sequence (Q27686 whole entry, looked up): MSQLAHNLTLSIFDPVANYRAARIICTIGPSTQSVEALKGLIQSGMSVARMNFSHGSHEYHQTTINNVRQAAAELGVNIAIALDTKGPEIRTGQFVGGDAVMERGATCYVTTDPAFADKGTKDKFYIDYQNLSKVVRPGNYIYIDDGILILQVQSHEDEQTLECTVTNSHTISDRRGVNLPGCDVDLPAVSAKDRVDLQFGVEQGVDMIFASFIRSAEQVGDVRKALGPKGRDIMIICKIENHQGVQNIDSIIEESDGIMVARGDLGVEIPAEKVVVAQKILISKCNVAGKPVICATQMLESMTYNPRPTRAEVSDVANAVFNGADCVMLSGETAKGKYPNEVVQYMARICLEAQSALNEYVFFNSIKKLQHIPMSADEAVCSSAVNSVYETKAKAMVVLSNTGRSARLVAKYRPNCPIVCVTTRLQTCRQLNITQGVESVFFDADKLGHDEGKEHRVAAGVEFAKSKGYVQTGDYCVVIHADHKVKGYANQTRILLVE
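Purified LmPK (0.1 nM) converted ADP (0.1 mM) to ATP with PEP (0.5 mM) in imidazole buffer pH 7.2 with KCl and MgCl2, 1 h at room temperature. ATP was read by Kinase-Glo luminescence; data normalized to uninhibited and no-enzyme controls.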
CHX counter – affects cycloheximide protein synthesis inhibition readout, counter-screen; cell reporter, cycloheximide protein synthesis inhibition counterscreen; max response, %; actives 12% (n = 300,000); AID 2314; in the data active = max response mostly above about 13%, no sharp cut-off; inactive = mostly below about 14%; note: read at 38.3 µM for the half of the compounds with a filed dose; 0% is about no effect
Giardia FBPA inh – blocks Giardia fructose-bisphosphate aldolase activity | Potency, µM (top dose mostly 59.6 µM), without a hit: at the highest dose activity, negative = inhibition, hits mostly inhibitors | A8B2U2 | actives 0.71% (n = 290,000) | purified Giardia FBPA; note: potency is the fitted concentration of half-maximal effect; % is set by controls: 0 for no effect and ±100 for the full control effect; nearly all actives have a fitted effect of over 55% in size
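40 nM FBPA preincubated 10 min at RT with compound (up to 57.5 uM final), then substrate plus GAPDH/TPI/NAD/arsenate coupling and diaphorase/resazurin added. Fluorescence read after 20 min at RT, 525/598 nm.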
TbPYK inhibitor – inhibitors of Trypanosoma brucei pyruvate kinase. TbPYK enzyme, Kinase-Glo Plus ATP luminescence, 45 min. Potency, µM (titrated, usually from 76.8 µM), for the others: top-dose activity, negative = inhibition, most hits filed as inhibitors. actives 0.12% (n = 410,000); note: potency is the fitted concentration of half-maximal effect; % is set by controls: 0 for no effect and ±100 for the full control effect; nearly all actives have a fitted effect of over 50% in size
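Quantitative HTS: titrated library compounds versus trypanosomal pyruvate kinase in TEA buffer (pH 7.2) containing KCl, MgCl2, BSA and Tween-20. Reactions were initiated with ADP, 130 uM final. Kinase-Glo Plus luminescence was read after 45 min at RT.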
* = called active by the depositor; ? = inconclusive; / = no result shown; [ ] = another dose, or the depositor's remark. Unless noted, calls come from the whole dose curve; as a rule, active = well fitted curve in the direction sought with a large enough effect; inconclusive = small, poorly fitted or top-dose-only effect, or another doubt; inactive = no such curve, though single readings can be large; an effect the other way counts as inactive or inconclusive.

SMILES	RE007 growth inh	Shiga toxin inh	LmPK inhibitor	CHX counter	Giardia FBPA inh	TbPYK inhibitor
O=C(COc1ccc(Cl)cc1Cl)Nc1ccc(CN2CCCCC2)cc1	-2.8%	-1.2	3.4%	-4.0	-2.3%	0.3%
Cc1ccc2c(COC(=O)c3cnc(C)cn3)cc(=O)oc2c1	/	2.8	-1.4%	-1.0	-2.6%	/
C[C@@H](NC(=O)c1nc[nH]c1C(=O)NCC(=O)OCc1ccccc1)c1ccccc1	5.0%	-10.0	1.8%	-0.9	-19.5%	-1.6%
O=C(N/N=C/c1c[nH]c2ccccc12)c1ccc([N+](=O)[O-])cc1Cl	2.6%	33.5	5.8%	17.1	-2.7%	2.7%
CC(Sc1nnc(Nc2ccccc2)s1)C(=O)Nc1nc(-c2ccccc2)cs1 (stereo unspecified)	1.8%	45.7	-1.2%	16.3	-2.6%	-6.6%
O=C(NCc1ccc(Cl)cc1)c1csc(-c2cccnc2)n1	2.2%	-9.8	7.7%	-4.8	-0.4%	-3.7%
CC(C)(C)OC(=O)N1CCN(C(=O)Nc2ccc3c(c2)OCCO3)CC1	-4.5%	25.5	0.4%	23.6*	-0.6%	2.2%
C/C(=N\NC(=O)c1ccccc1)c1c(O)n(C2CCCCC2)c(=O)[nH]c1=O	3.7%	66.9*	9.7%	40.8*	/	2.8%
COc1ccc(C(=O)Nc2ncc3c(n2)CC(C)CC3=O)cc1 (stereo unspecified)	-6.8%	24.1	-6.2%	19.1*	-0.6%	-1.8%
COc1ccc(C(=O)Nc2ccc(N3CCOCC3)cc2)cc1OC	?	35.0	15.8µM*	-1.3	-15.1%	-30.9%
COc1ccc2oc(=N)c(C(=O)Nc3ccc(F)cc3)cc2c1	12.0%	13.7	0.3%	-3.4	-6.5%	-2.6%
Cc1ccc(NC(=O)n2ccc(-c3ccc(-n4ccnc4)cc3)n2)cc1	20.2%	85.0*	-0.4%	40.0*	1.8%	-0.4%
CN1N=C(C(=O)Nc2ccc3c(c2)CCC3)CCC1=O	-6.1%	76.0*	-12.1%	28.0*	4.8%	-0.8%
CCn1cc(S(=O)(=O)Nc2ccc3c(c2)OCCO3)cn1	25.1%	76.9*	-2.6%	76.4*	-0.5%	0.1%
O=C(c1ccc(-c2ccccc2)cc1)C1CCCN(Cc2ccncc2)C1 (stereo unspecified)	3.3%	53.3	1.4%	48.4*	-9.2%	-5.6%
COc1ccc2nc(SCC(C)=O)c(C#N)cc2c1	6.4%	115.6*	-4.7%	35.6*	-11.1%	0.1%
CN(C)S(=O)(=O)c1cccc(NC(=O)Cn2cc(C(F)(F)F)cc(Cl)c2=O)c1	-15.1%	71.3*	4.0%	6.8	-0.2%	0.2%
Cc1cccc(N2CCN(C(=O)Nc3ccc(F)cc3)CC2C)c1 (stereo unspecified)	/	/	/	/	/	4.3%
CCN(CC(=O)NCc1cccs1)C(=O)c1ccc(S(=O)(=O)Nc2ccccc2Cl)cc1	12.8%	/	/	/	/	-12.8%
COCCNC(=S)N1CCC2CC1c1c(Cl)cccc12 (stereo unspecified)	-4.2%	/	/	/	/	-0.5%
O=C(Nc1ccc2c(c1)nc1n2CCOC1)c1ccco1	-5.0%	72.6*	0.7%	32.5*	0.2%	-15.1%
CCOc1ccc2nc(NC(=O)C34CC5CC(CC(NC(C)=O)(C5)C3)C4)sc2c1	-4.2%	-20.9	-9.4%	-2.1	/	-5.2%
Cc1ccc(-n2c3c(cc(-c4nc(-c5ccc(Cl)cc5)cs4)c2=O)C(=O)CC(C)(C)C3)cc1	/	/	/	/	/	2.0%
O=C(Nc1ccccc1)c1cc(C2CCCCN2C(=O)OCCF)on1 (stereo unspecified)	4.2%	/	/	/	/	5.9%
CCOC(=O)CSc1n[nH]c(NC(C)=O)n1	2.2%	-2.3	2.0%	1.8	2.1%	1.6%
SMILES	RE007 growth inh	Shiga toxin inh	LmPK inhibitor	CHX counter	Giardia FBPA inh	TbPYK inhibitor
CCC(Oc1ccccc1)C(=O)N1CCC(C(N)=O)CC1 (stereo unspecified)	-3.5%	42.3*	-5.4%	18.4*	2.6%	3.0%
O=C(CSc1nnc(-c2cccc(F)c2)o1)N1CCCC1	-1.5%	35.6	-9.9%	23.2*	/	0.7%
Oc1c(Cl)cccc1Cc1cc(Cl)cc(Cl)c1O	35.5µM*	/	/	/	/	-8.4%
CC(NC(=O)/C=C/c1ccco1)c1nc2ccccc2n1Cc1cccc(Cl)c1 (stereo unspecified)	-0.4%	66.6*	2.3%	53.7*	-0.3%	-12.6%
COC(=O)c1ccc(NC(=O)c2ccc(F)cc2)o1	21.4%	35.5	-1.8%	4.6	0.5%	4.8%
CCC(C(=O)OC)n1cnc2c(cnn2-c2ccc(F)cc2)c1=O (stereo unspecified)	/	/	/	/	/	-0.6%
Cc1ccc(-n2c([C@@H]3C[C@H]3c3ccccc3)n[nH]c2=S)cc1	15.5%	21.9	?	7.5	6.0%	?
CN(C(=O)C=Cc1ccccc1)c1ccccc1	-20.9%	/	/	/	/	-1.9%
COc1ccccc1C(=O)NNC(=O)c1ccc(Br)cc1	-26.7%	15.5	7.3%	10.3*	-13.6%	-1.1%
O=C(Nc1cccc(S(=O)(=O)N2CCOCC2)c1)C1COc2ccccc2O1 (stereo unspecified)	-18.6%	/	/	/	/	?
Nn1c(SCc2ccc(Br)cc2)nnc1-c1ccccn1	8.8%	-6.4	-3.6%	-2.5	6.3%	-2.6%
COc1cccc2sc(NC(=O)c3ccc(S(=O)(=O)N4CCC(C)CC4)cc3)nc12	/	/	/	/	/	-7.3%
CC(=O)c1ccc(-n2c(C)ccc2-c2ccccc2)cc1	?	32.3	2.8%	28.9*	4.5%	6.4%
CCCC12CN3CCN(CC(C3)/C1=N\NC(=O)c1ccc(F)cc1)C2	4.4%	-12.0	-3.9%	5.3	-1.0%	1.2%
S=C(NCCc1ccccc1)NC1CC2CCC(C1)N2Cc1ccccc1 (stereo unspecified)	-9.5%	12.3	-0.5%	-3.5	1.3%	-8.5%
